# Of roughly 7,900 targets only a part is listed; those with a hit were picked by preference. About 0.6% of all pairs of compound and target were hits. Unmarked numbers belong to inactive results.
# Key:
# Assay in all cases: log2 fold change, soluble protein after heating vs DMSO (PISA); higher = thermal stabilisation; K562 cells, 10 uM, 30 min; active = over 0.2 and 3.5 SD of the protein, either way, in both replicates (recomputed)
# [1] = compound: NC(=O)Nc1cc(-c2cccc(F)c2)sc1C(=O)N[C@H]1CCCNC1
# Outline: (§1)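 K562 cells at 2×10^6 cells/mL were treated for 30 min with 10 μM compound, and aliquots were heated for 3 min over 48°C-58°C before pooling. Extraction used PBS with 0.5% NP-40 at 4°C, and soluble protein was the supernatant after 21,000xg for 90 min, measured by TMTpro 16plex LC-MS/MS with channel sums equalised. Thermal stability values, relative to control samples and from duplicates, are log2 fold changes.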
# [2] = compound: NC(=O)c1cnc(N[C@@H]2CCCC[C@@H]2N)nc1Nc1cccc(-n2nccn2)c1
# Outline: as §1
# [3] = compound: NC1(c2ccc(-c3nc4ccn5c(=O)[nH]nc5c4cc3-c3ccccc3)cc2)CCC1
# Outline: as §1
# [4] = compound: NCC(=O)Nc1ccc(-n2nc(C(F)(F)F)cc2-c2ccc3c(ccc4ccccc43)c2)cc1
# Outline: as §1
# entinostat = compound: Nc1ccccc1NC(=O)c1ccc(CNC(=O)OCc2cccnc2)cc1 [entinostat]
# Outline: as §1
# vorinostat = compound: O=C(CCCCCCC(=O)Nc1ccccc1)NO [vorinostat]
# Outline: as §1
# citarinostat = compound: O=C(CCCCCCNC(=O)c1cnc(N(c2ccccc2)c2ccccc2Cl)nc1)NO [citarinostat]
# Outline: as §1
# silmitasertib = compound: O=C(O)c1ccc2c(c1)nc(Nc1cccc(Cl)c1)c1ccncc12 [silmitasertib]
# Outline: as §1
# [5] = compound: O=C1NC(=O)C(c2cnc3ccccn23)=C1c1cn2c3c(cc(F)cc13)CN(C(=O)N1CCCCC1)CC2
# Outline: as §1
# [6] = compound: c1cc(OCCN2CCCCC2)cc(-c2n[nH]c3ccc(-c4nnc[nH]4)cc23)c1
# Outline: as §1
# entospletinib = compound: c1cn2cc(-c3ccc4cn[nH]c4c3)nc(Nc3ccc(N4CCOCC4)cc3)c2n1 [entospletinib]
# Outline: as §1
# Sequence of UniProt O15400 (O15400 whole entry, looked up): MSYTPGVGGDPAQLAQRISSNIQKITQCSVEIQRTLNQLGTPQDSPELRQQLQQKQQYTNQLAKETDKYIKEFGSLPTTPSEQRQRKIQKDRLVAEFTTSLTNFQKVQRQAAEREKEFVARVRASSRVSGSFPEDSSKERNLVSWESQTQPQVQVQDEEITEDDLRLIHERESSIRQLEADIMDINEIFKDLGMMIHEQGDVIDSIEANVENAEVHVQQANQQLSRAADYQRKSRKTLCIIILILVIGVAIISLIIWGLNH
# Sequence of UniProt Q8N0X7 (Q8N0X7 whole entry, looked up): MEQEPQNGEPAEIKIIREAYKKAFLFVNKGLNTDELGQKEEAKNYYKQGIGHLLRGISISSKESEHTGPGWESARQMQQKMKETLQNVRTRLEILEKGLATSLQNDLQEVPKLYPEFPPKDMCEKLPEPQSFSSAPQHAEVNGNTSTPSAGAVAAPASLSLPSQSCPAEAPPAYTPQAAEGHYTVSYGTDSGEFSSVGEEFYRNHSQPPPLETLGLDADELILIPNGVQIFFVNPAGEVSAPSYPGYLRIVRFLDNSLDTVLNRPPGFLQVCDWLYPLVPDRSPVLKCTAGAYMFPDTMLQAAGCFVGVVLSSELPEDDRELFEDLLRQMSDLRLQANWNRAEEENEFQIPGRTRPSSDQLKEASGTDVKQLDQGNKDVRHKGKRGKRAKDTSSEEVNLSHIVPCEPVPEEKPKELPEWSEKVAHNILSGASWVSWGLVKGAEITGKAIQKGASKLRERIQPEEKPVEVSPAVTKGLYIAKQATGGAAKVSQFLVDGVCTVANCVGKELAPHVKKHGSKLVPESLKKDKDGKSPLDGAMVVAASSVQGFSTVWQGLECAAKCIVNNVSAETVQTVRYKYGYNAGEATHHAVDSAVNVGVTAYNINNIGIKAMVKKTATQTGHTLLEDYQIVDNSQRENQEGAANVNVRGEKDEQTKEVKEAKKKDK
# Sequence of UniProt Q9Y5B9 (Q9Y5B9 whole entry, looked up): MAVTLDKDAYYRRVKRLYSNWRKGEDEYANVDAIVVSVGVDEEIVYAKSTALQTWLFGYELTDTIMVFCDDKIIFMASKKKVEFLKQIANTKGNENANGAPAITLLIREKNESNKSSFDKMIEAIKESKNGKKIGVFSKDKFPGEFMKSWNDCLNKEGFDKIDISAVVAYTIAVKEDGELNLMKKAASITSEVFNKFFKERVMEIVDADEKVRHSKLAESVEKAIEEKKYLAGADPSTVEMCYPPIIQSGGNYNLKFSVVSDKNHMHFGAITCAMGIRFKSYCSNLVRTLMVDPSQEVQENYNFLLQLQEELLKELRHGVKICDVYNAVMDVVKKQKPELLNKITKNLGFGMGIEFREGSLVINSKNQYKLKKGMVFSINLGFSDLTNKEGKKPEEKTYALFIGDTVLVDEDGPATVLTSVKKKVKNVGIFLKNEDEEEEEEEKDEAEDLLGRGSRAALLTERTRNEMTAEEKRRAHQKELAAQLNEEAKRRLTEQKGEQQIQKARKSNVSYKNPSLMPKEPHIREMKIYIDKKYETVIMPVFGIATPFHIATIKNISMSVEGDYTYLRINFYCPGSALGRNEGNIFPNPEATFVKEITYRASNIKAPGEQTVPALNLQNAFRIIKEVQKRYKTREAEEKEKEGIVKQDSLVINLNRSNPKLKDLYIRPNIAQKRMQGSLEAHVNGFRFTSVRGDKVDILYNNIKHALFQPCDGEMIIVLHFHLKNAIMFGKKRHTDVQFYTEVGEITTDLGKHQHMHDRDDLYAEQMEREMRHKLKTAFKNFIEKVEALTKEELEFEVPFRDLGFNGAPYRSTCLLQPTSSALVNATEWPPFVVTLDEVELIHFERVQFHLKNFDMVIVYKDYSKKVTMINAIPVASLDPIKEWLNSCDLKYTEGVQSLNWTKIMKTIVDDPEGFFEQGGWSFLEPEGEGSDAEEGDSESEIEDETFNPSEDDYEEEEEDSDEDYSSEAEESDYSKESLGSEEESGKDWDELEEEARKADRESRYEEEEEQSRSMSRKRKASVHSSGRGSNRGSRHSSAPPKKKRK
# Sequence of UniProt Q9H2K8 (Q9H2K8 whole entry, looked up): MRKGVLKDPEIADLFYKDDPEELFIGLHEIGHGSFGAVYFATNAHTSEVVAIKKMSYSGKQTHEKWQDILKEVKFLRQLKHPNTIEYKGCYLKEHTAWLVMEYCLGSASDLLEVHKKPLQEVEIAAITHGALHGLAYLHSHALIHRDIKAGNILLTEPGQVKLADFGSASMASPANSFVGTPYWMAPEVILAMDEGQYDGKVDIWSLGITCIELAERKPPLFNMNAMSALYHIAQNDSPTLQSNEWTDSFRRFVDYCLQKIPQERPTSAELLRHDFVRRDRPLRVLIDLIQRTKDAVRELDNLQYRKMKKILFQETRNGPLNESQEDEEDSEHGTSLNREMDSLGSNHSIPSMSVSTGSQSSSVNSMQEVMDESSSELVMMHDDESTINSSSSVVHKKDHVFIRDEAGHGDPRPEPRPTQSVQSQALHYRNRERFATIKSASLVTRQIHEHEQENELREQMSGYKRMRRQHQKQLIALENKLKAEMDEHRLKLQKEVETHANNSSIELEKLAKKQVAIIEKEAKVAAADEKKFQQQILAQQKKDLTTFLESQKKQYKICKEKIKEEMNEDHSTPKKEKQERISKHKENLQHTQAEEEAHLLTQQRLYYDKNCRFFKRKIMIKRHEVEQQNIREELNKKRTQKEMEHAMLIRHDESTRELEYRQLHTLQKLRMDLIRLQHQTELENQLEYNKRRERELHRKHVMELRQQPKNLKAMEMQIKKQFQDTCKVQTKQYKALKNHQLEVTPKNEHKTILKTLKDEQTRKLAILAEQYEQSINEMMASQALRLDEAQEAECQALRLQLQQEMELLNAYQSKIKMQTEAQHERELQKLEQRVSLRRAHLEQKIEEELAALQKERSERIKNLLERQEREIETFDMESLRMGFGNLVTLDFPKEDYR
# Sequence of UniProt Q8TC07 (Q8TC07 whole entry, looked up): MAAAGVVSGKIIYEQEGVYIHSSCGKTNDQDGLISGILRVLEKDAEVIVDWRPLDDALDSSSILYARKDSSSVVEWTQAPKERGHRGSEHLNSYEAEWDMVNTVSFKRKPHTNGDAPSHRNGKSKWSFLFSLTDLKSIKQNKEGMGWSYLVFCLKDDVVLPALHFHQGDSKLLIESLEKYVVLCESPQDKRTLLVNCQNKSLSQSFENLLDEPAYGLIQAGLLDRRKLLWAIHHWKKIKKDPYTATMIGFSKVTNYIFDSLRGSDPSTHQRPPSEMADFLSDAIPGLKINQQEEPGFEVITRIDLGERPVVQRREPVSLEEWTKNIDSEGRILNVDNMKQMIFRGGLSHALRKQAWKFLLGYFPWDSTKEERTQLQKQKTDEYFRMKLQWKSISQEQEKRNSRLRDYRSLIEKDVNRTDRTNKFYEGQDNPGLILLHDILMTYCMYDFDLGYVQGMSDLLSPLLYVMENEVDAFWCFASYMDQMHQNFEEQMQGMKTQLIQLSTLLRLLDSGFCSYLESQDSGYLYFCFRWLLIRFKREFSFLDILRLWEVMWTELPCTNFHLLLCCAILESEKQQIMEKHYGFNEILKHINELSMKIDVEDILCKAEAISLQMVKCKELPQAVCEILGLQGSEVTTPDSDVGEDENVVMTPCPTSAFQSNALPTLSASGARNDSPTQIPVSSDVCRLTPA
# Sequence of UniProt P36897 (P36897 whole entry, looked up): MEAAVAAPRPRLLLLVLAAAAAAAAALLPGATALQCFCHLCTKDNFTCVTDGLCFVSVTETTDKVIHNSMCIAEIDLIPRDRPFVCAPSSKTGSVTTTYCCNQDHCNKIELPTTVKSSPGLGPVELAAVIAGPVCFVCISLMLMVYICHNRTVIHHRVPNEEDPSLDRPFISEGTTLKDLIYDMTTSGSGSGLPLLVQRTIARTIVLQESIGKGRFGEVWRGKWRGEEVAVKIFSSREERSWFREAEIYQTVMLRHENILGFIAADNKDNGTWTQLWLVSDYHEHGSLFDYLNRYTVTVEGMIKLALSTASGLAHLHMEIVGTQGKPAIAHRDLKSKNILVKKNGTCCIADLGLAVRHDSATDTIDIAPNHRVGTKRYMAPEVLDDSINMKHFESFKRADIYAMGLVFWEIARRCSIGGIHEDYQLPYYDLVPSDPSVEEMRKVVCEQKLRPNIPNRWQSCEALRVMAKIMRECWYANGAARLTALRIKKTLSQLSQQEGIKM
# Sequence of UniProt Q6P1M0 (Q6P1M0 whole entry, looked up): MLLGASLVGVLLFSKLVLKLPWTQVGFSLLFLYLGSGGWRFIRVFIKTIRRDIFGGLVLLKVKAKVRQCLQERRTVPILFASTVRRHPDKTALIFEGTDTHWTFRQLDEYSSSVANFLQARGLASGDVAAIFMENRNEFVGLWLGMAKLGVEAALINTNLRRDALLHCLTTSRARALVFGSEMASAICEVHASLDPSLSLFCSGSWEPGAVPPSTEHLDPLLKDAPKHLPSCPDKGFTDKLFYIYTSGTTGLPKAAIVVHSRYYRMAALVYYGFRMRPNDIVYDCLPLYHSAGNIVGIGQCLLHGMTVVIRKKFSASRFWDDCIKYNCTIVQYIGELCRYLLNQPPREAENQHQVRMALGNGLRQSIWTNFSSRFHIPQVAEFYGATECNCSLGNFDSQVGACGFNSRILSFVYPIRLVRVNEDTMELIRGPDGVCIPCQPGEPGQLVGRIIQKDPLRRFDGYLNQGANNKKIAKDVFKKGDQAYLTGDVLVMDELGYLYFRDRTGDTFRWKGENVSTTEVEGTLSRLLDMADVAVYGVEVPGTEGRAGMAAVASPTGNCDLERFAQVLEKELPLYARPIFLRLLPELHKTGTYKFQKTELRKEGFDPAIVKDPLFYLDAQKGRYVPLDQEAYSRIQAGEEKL
# Sequence of UniProt P50225 (P50225 whole entry, looked up): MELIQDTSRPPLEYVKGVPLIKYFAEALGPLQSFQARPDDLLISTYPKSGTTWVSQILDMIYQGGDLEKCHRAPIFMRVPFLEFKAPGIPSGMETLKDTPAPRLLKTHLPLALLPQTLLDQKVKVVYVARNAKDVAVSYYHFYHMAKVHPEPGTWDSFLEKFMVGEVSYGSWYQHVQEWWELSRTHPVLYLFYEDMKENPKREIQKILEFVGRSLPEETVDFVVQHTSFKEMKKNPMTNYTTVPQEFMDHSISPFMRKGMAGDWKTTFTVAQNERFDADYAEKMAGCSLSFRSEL
Target,log2 fold change [1],log2 fold change [2],log2 fold change [3],log2 fold change [4],log2 fold change (entinostat),log2 fold change (vorinostat),log2 fold change (citarinostat),log2 fold change (silmitasertib),log2 fold change [5],log2 fold change [6],log2 fold change (entospletinib)
TBC1D20 isoform 3 (UniProt Q96BZ9),-0.062,0.052,0.027,-0.08,0.026,0.033,0.293,0.03,-0.007,0.03,-0.065
SLC38A7 (UniProt Q9NVC3),-0.017,0.002,-0.299,0.197,-0.066,0.11,0.085,0.022,-0.107,-0.004,0.004
SNX1 (UniProt Q13596),-0.01,-0.375 (active),-0.336 (active),0.011,0.121,0.147,0.054,-0.062,-0.04,-0.094,-0.002
STX7 (UniProt O15400),0.036,-0.02,-0.072,0.011,-0.028,-0.093,-0.002,0.017,-0.006,0.079,0.02
TFRC (UniProt P02786),-0.021,-0.031,-0.823 (active),-0.001,-0.008,-0.02,0.062,0.006,-0.023,-0.071,0.022
STK38L (UniProt Q9Y2H1),-0.046,-0.015,-0.117,0.078,0.109,0.02,0.036,0.101,-0.078,0.05,0.083
SPART (UniProt Q8N0X7),-0.032,-0.105,-0.053,0.006,0.043,-0.032,0.015,0.081,-0.024,0.04,-0.005
SNX6 (UniProt Q9UNH7),-0.027,-0.376 (active),-0.403 (active),0.007,0.075,0.15,0.064,-0.142,-0.003,-0.087,-0.019
SLC30A10 (UniProt Q6XR72),-0.035,0.088,0.084,0.133,-0.003,-0.215,-0.008,-0.05,-0.005,-0.432 (active),0.01
SRPRA (UniProt P08240),-0.03,0.017,-0.049,-0.045,0.02,0.033,0,0.021,0.008,0.015,-0.052
TIAL1 isoform 2 (UniProt Q01085),-0.014,-0.026,-0.05,-0.048,-0.005,0.025,-0.002,-0.003,0.003,-0.036,0.003
SQSTM1 (UniProt Q13501),-0.036,-0.12,-0.068,-0.079,0.051,0.007,0.081,0.056,0.019,-0.094,0.02
TAOK3 (UniProt Q9H2K8),-0.013,-0.149,-0.048,0,0.034,0.036,0.106,0,0.021,-0.203,-0.016
SYNE1 (UniProt Q8NF91),-0.006,-0.031,-0.008,0.04,-0.027,0.114,0.106,-0.03,-0.244,0.006,-0.141
SUPT16H (UniProt Q9Y5B9),-0.017,-0.111,-0.183,-0.158,0.207,0.178,0.198,0.109,-0.227,0.025,-0.055
TGFBR1 isoform 2 (UniProt P36897),0.029,0.072,-0.041,0.002,0.093,-0.083,0.017,0.073,-0.052,-0.054,-0.018
SMAP (UniProt O00193),0.007,-0.021,0.12,0.013,0.016,-0.047,-0.029,-0.033,0.006,0.02,0.07
SRI (UniProt P30626),-0.014,0.081,-0.04,0,0.058,-0.044,0.027,-0.004,-0.045,-0.038,0.019
SLC27A4 (UniProt Q6P1M0),-0.086,-0.043,-0.034,0.016,-0.024,0,0.043,0.022,-0.073,-0.1,-0.027
TBC1D15 isoform 3 (UniProt Q8TC07),-0.013,-0.086,-0.202,-0.033,0.118,0.101,0.036,0.071,-0.008,-0.059,0.007
SUPT5H (UniProt O00267),-0.031,-0.049,-0.129,-0.095,0.029,0.043,0.074,0.038,-0.115,-0.028,0.031
SREK1 isoform 2 (UniProt Q8WXA9),0.194,-0.068,0.03,-0.208,0.012,0.05,0.129,-0.148,0.059,-0.213,-0.026
SRC isoform 2 (UniProt P12931),-0.578 (active),0.006,0.049,-0.088,0.12,0.079,-0.104,0.122,0.093,0.199,0.02
TCOF1 isoform 4 (UniProt Q13428),0.131,-0.065,-0.014,-0.013,-0.015,-0.026,-0.002,0.002,0.045,-0.112,0.001
SMCHD1 (UniProt A6NHR9),-0.085,-0.352,0.159,-0.423,0.08,0.19,0.085,0.095,0.206,-0.176,0.049
SULT1A1 (UniProt P50225),-0.049,0.039,-0.179,0.123,0.133,0.063,0.056,-0.038,-0.095,0.032,-0.057
TM9SF4 (UniProt Q92544),0.024,0.064,-0.061,0.032,-0.01,0.146,0.044,0.03,-0.011,-0.057,0.022
SURF1 (UniProt Q15526),-0.007,0.014,-0.176,-0.135,0.077,0.059,0.112,-0.04,-0.031,-0.043,0.029

# Reference: the supplement of paper PMC10849652
